Screens (PubChem BioAssay)
This is a sample that favours compounds with a hit; in the whole collection about 7.9% have one here.
Shh pathway inh – blocks Sonic Hedgehog signaling | 22,000 compounds, 2.1% hits | Shh-LIGHT2 Gli-luciferase reporter, 30 h | AID 2313 | inhibition, % (concentration not given with the values);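 active = mean inhibition across valid replicates above about 65%, limit read from the data; inconclusive = mean under the limit, yet half or more replicates past it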;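 note: pathway switched on by Shh-conditioned medium diluted 1 in 25 in low serum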
MITF inh – inhibitors of MITF; TRPM1 promoter luciferase, luminescence, 24 h; 37,000 compounds, 0.28% hits; AID 2240; inhibition, % (test concentration not listed); in the data active = inhibition above about 85%; inconclusive = no clear call, values can overlap the other calls; inactive = below about 68%;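 note: human melanocyte line stably carrying TRPM1 promoter luciferase reporter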
NOMO-1 viab – STK33 inhibitor candidate reducing NOMO-1 cell viability; NOMO-1 AML viability, CellTiter-Glo luminescence, 72 h; inhibition, % (test concentration not listed); 37,000 compounds, 7.5% hits; AID 2330; in the data active = inhibition above about 80%; inconclusive = no clear call, values can overlap the other calls
Large screens that a line does not name were inactive.

CC(C)(C)C(=O)CC(Nc1ccccc1)c1ccc(Cl)cc1 (stereo not given)	none (no result: Shh pathway inh)
C[C@H]1CN([C@@H](C)CO)C(=O)c2cc(NS(=O)(=O)c3ccccc3)ccc2O[C@@H]1CN(C)Cc1ccc(C(F)(F)F)cc1	none
COc1ccccc1NC(=O)COc1ccc(C(=O)O)cc1OC	none (no result: Shh pathway inh)
C[C@H]1CN([C@@H](C)CO)C(=O)Cc2cc(NC(=O)Nc3ccc(C(F)(F)F)cc3)ccc2O[C@H]1CN(C)Cc1ccncc1	NOMO-1 viab 133.6
O=C1c2ccccc2NC(c2ccccc2)N1N=C1CCCCCC1 (stereo not given)	none
C[C@@H]1CN([C@@H](C)CO)C(=O)Cc2cc(NC(=O)Cc3ccccc3)ccc2O[C@@H]1CN(C)Cc1ccc(C(F)(F)F)cc1	none
C[C@@H]1CN([C@@H](C)CO)C(=O)c2cccc(NC(=O)c3nc4ccccc4s3)c2O[C@H]1CN(C)Cc1ccc(C(=O)Nc2ccccc2N)cc1	NOMO-1 viab 118 (no result: Shh pathway inh)
O=c1cc(Oc2ccc(O)cc2)oc2cc(O[C@@H]3O[C@H](CO[C@@H]4O[C@H](CO)[C@@H](O)[C@H](O)[C@H]4O)[C@@H](O)[C@H](O)[C@H]3O)cc(O)c12	none
Cc1noc(C)c1S(=O)(=O)Nc1cccc2c1O[C@@H](CN(C)Cc1ccc(C(=O)O)cc1)[C@@H](C)CN([C@@H](C)CO)C2=O	none
C[C@H](CO)N1C[C@H](C)[C@H](CN(C)Cc2ccc(Oc3ccccc3)cc2)Oc2ccc(NC(=O)Cc3cn(C)c4ccccc34)cc2C1=O	none
CNC[C@@H]1Oc2ccc(NC(=O)C3CC3)cc2C(=O)N([C@H](C)CO)C[C@H]1C	none (no result: Shh pathway inh)
Cc1ccc(S(=O)(=O)N(C)C[C@H]2Oc3c(NC(=O)NC4CCCCC4)cccc3C(=O)N([C@@H](C)CO)C[C@H]2C)cc1	none
CSc1ccc(C(Nc2cc(C)ccn2)c2ccc3ccc(C)nc3c2O)cc1 (stereo not given)	none (no result: Shh pathway inh)
C[C@@H]1CN([C@H](C)CO)C(=O)Cc2cc(NS(=O)(=O)c3ccccc3)ccc2O[C@H]1CN(C)Cc1ccc(Cl)c(Cl)c1	NOMO-1 viab 111
Cc1ccc(CN2C(=O)N(c3ccccc3)C(=O)C2CC(=O)Nc2ccccc2)cc1 (stereo not given)	none (no result: Shh pathway inh)
CO[C@@]12[C@@H]3NC3CN1C1=C(C(=O)C(N)=C(C)C1=O)[C@@H]2COC(N)=O (stereo not given in full)	Shh pathway inh 67, NOMO-1 viab 106
COc1cc(/C=C/C=O)cc(OC)c1O	none (no result: MITF inh, NOMO-1 viab)
CC(C)(CO)NC(=S)NCC1CCCO1 (stereo not given)	none
C[C@@H]1CN([C@@H](C)CO)C(=O)c2cccc(NS(=O)(=O)c3ccc(F)cc3)c2O[C@@H]1CN(C)Cc1ccncc1	none
COc1ccc(-n2c(=S)[nH]c3cc(C(=O)NC4CCCC(C)C4C)ccc3c2=O)c(OC)c1 (stereo not given)	NOMO-1 viab 87
C[C@H](CO)N1C[C@H](C)[C@H](CN(C)Cc2ccc(Oc3ccccc3)cc2)Oc2ccc(NC(=O)Nc3ccc(C(F)(F)F)cc3)cc2C1=O	NOMO-1 viab 114 (no result: Shh pathway inh)
C[C@@H]1CN([C@H](C)CO)C(=O)c2cccc(NC(=O)NC3CCCCC3)c2O[C@@H]1CN(C)Cc1ccc(C(=O)Nc2ccccc2N)cc1	NOMO-1 viab 127 (no result: Shh pathway inh)
C[C@H]1CN([C@@H](C)CO)C(=O)c2cc(NC(=O)Nc3ccc(F)cc3)ccc2O[C@H]1CN(C)Cc1ccncc1	NOMO-1 viab 100 (no result: Shh pathway inh)
Cc1cc(C(=O)Nc2cccc3c2O[C@@H](CN(C)Cc2ccc(Cl)c(Cl)c2)[C@@H](C)CN([C@H](C)CO)C3=O)n(C)n1	NOMO-1 viab 92
CC[C@]1(O)C[C@H]2CN(CCc3c([nH]c4ccccc34)[C@@](C(=O)OC)(c3cc4c(cc3OC)N(C=O)[C@H]3[C@@](O)(C(=O)OC)[C@H](OC(C)=O)[C@@]5(CC)C=CCN6CC[C@]43[C@@H]65)C2)C1	Shh pathway inh 71, NOMO-1 viab 94
COC(=O)c1c(-c2ccc(F)cc2)csc1NC(=O)CSc1ncnc2sc3c(c12)CCC3	none (no result: Shh pathway inh)
Cc1cc(I)ccc1NC(=O)CN(c1ccc(F)c(Cl)c1)S(C)(=O)=O	none (no result: Shh pathway inh)
CC1(C)CC(=O)c2c(SCCOC(=O)c3ccccc3Cl)sc(C#N)c2C1	none
COc1ccc(NC(=O)N(C)C[C@@H]2Oc3ccc(NC(=O)Cc4ccccc4)cc3C(=O)N([C@@H](C)CO)C[C@@H]2C)cc1	none (no result: Shh pathway inh)
Nc1cc(C(F)(F)F)ccc1Oc1ccc(C2CCCCC2)cc1	NOMO-1 viab 113
C[C@H](CO)N1C[C@H](C)[C@H](CN(C)S(=O)(=O)c2cn(C)cn2)Oc2ccc(NS(=O)(=O)c3ccccc3)cc2CC1=O	Shh pathway inh inconclusive
C[C@H](CO)N1C[C@H](C)[C@H](CN(C)Cc2ccc(C(=O)Nc3ccccc3N)cc2)Oc2ccc(NC(=O)Nc3cccc4ccccc34)cc2C1=O	NOMO-1 viab inconclusive (no result: Shh pathway inh)
Cc1[nH]c2ccccc2c1/C=C/c1nc2ccccc2c(=O)n1CCCO	none (no result: Shh pathway inh)
CC(=O)Nc1ccc(NC(=O)CN(c2ccc(C)cc2C)S(C)(=O)=O)cc1	none (no result: Shh pathway inh)
COc1ccc(OC)c(-n2c(=S)[nH]c3cc(C(=O)NCc4ccc(F)cc4)ccc3c2=O)c1	Shh pathway inh 77
C[C@@H]1CN([C@@H](C)CO)C(=O)Cc2cc(NC(=O)Nc3ccccc3)ccc2O[C@@H]1CN(C)Cc1ccc(-c2ccccc2)cc1	none
Cc1nc(SCC(=O)c2cc3ccccc3oc2=O)c(C#N)c(C)c1C	NOMO-1 viab 110 (no result: Shh pathway inh)
C[C@H]1CN([C@@H](C)CO)C(=O)Cc2cc(NS(=O)(=O)c3ccc(Cl)cc3)ccc2O[C@H]1CN(C)Cc1ccc2c(c1)OCO2	none
C[C@@H]1CN([C@@H](C)CO)C(=O)c2cc(NC(=O)C3CC3)ccc2O[C@@H]1CN(C)S(=O)(=O)c1ccc(F)cc1	none (no result: Shh pathway inh)
Cc1noc(C)c1NC(=O)Nc1ccc2c(c1)C(=O)N([C@H](C)CO)C[C@H](C)[C@@H](CN(C)Cc1ccc(Oc3ccccc3)cc1)O2	none
O=[N+]([O-])c1ccccc1C(c1c[nH]c2ccccc12)c1c[nH]c2ccccc12	none (no result: Shh pathway inh)
CCN(CC)C(=S)SSC(=S)N(CC)CC	NOMO-1 viab 140.8
CCOC(=O)CC1Sc2ccccc2N=C1SCC(=O)Nc1cccc(C(F)(F)F)c1 (stereo not given)	NOMO-1 viab 126
NC(N)=NN=Cc1c(Cl)cccc1Cl	Shh pathway inh 65
COC(=O)COc1cccc(NC(=O)c2ccc(Br)cc2)c1	NOMO-1 viab 119 (no result: Shh pathway inh)
Cc1c(CCC(=O)O)c(=O)oc2cc(O)c(Cl)cc12	none (no result: Shh pathway inh)
C[C@H]1CN([C@@H](C)CO)C(=O)Cc2cc(NC(=O)Nc3ccc(C(F)(F)F)cc3)ccc2O[C@@H]1CN(C)Cc1ccc(C(=O)O)cc1	none
